KAT2A inh: blocks human GCN5L2 histone acetyltransferase. 390,000 tested, 0.21% active. Q92830. AID 504327. Potency, µM (highest dose often 58.9 µM), inactives show at the highest dose activity change, negative = inhibition, usual class: inhibitors. GCN5L2 HAT assay, ThioGlo1 CoA-SH fluorescence; note: potency is the fitted concentration of half-maximal effect
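Titration-based screen in which CoA formation is detected via maleimide probe ThioGlo1 (50uM) turning fluorescent on thiol reaction; substrates H3(1-25) 75uM and acetyl-CoA 70uM, GCN5L2 20nM, 20 min incubation at room temperature.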
PI5P4K alpha inh: inhibitors of human PI5P4K alpha; P48426; PI5P4Kalpha enzyme, ADP-Glo luminescence, 60 min; active compounds read low; max response, %; 330,000 tested, 1.2% active; active = max response of -50% or lower; inconclusive = between -30% and -50%; inactive = -30% or higher; note: value at the top dose of about 77 µM
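Reactions run in 0.038 M HEPES pH 7.4, 0.28 mM EGTA, 0.1% CHAPS and 5% DMSO, with PI5P4Kalpha, substrate, compound and 5 microM ATP final, one hour at room temperature. Readout is ADP-Glo luminescence.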
PI4K2A inh: blocks human PI4K2A kinase activity. Q9BTU6. purified PI4K2A, ADP-Glo luminescence, 1 h; active compounds read low. activity change, negative = inhibition, % at 76.9 µM. 420,000 tested, 0.13% active. AID 1346378; in the data active = activity change below about -50%; inconclusive = mostly about -30% to -49%;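 note: -100% = wells without enzyme as full effect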
Target sequence (Q9BTU6 whole entry, looked up): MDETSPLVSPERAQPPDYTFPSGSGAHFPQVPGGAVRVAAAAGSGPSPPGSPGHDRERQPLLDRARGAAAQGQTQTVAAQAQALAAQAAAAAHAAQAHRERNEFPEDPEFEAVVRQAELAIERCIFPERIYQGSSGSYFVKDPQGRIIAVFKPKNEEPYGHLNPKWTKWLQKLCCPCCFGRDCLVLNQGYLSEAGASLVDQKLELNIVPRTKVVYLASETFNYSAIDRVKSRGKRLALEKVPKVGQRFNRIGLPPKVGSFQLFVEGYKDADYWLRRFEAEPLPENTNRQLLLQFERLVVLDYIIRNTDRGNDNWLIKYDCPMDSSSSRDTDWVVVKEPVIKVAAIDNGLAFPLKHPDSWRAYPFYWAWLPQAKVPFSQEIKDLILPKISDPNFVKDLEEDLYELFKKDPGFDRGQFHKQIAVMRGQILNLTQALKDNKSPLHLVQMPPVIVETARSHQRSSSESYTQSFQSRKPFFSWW
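ADP-Glo luminescence measured ADP generated by PI4K2A enzyme (4 ug/mL before mixing) with 1.2 mM PI substrate (pre-mix) and 300 microM ATP (pre-mix). Tris pH7.5 buffer with MgCl2, Triton X-100; 1 h reaction at ambient temperature.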
GoLoco inh red: RGS12 GoLoco-Gai1 interaction inhibition; AID 880; Potency, µM (doses to about 61.6 µM), inactives show top-dose activity, negative = inhibition, hits mostly inhibitors; Gai1:RGS12 GoLoco peptide FP, rhodamine, 10 min; P63096; 230,000 tested, 0.44% active; active = well fitted inhibition curve with a large enough effect, not every such curve was filed as active; inactive = no such curve, though single readings can be large or run the other way; note: potency is the fitted concentration of half-maximal effect; nearly all actives have a fitted effect of over 30% in size
Tb PGK inh: T. brucei PGK inhibition; 380,000 tested, 0.043% active; PGK/GAPDH coupled, Kinase-Glo luminescence, 60 min; Potency, µM (titrated, usually from 57.5 µM), without a hit: at the highest dose activity change, negative = inhibition, most hits filed as inhibitors; P07378; AID 602233; note: potency is the fitted concentration of half-maximal effect; nearly all actives have a fitted effect of over 60% in size
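Recombinant glycosomal PGK reaction used 1,3-bisphosphoglycerate generated in-well by GAPDH (100nM final) in 100mM TEA pH 7.6, 5mM MgCl2, 0.01% Tween-20. After 60 minutes at room temperature, ATP was read by Kinase-Glo Plus luminescence end-point.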
Pin1 inhibitor: inhibitors of human Pin1; Q13526; Pin1 FP peptide displacement, HiFluor488, 10 min; Potency, µM (highest dose often 115 µM), inactives show at the top dose activity, negative = inhibition, actives largely listed as inhibitors; 390,000 tested, 0.009% active; AID 504891; active = well fitted inhibition curve with a large enough effect in the polarisation, with a control signal flat, not every such curve was filed as active; inconclusive = small, poorly fitted or top-dose-only effect, or effect the other way, or a change in a side signal; inactive = no such curve, though single readings can be large or run the other way; the % refers to the polarisation; note: potency is the fitted concentration of half-maximal effect
Target sequence (Q13526 whole entry, looked up): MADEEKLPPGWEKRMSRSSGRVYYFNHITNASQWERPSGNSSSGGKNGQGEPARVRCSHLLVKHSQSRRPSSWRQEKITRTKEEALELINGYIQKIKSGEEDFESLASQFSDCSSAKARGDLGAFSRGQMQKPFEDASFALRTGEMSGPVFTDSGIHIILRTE
An asterisk follows results filed as active; i = inactive; ? = inconclusive; nt = no result given; [ ] = remark or other dose. In the library only some 1.2% were active in any assay of this set; here they are far more common. Unless noted, calls come from the whole dose curve; as a rule, active = well fitted curve in the direction sought with a large enough effect; inconclusive = small, poorly fitted or top-dose-only effect, or another doubt; inactive = no such curve, though single readings can be large; an effect the other way counts as inactive or inconclusive. Unless noted, % is set by controls: 0 for no effect and ±100 for the full control effect.

SMILES	KAT2A inh	PI5P4K alpha inh	PI4K2A inh	GoLoco inh red	Tb PGK inh	Pin1 inhibitor
C[n+]1cccc(/C=N/NC(=O)CC23CC4CC(CC(C4)C2)C3)c1	-7.8%	-11.3	-4.0	3.98µM*	i	0.3%
CCOC(=O)C1CCN(c2nc(C)cc(C)c2C#N)CC1	0.0%	0.2	2.5	1.1%	-5.2%	-11.4%
COc1ccc(C=C2OC(=O)C(C(C)=O)=C2O)cc1	nt	-54.2*	-9.6	nt	-5.8%	nt
Nc1ccc(N2CCCCC2)c2nonc12	-3.9%	-13.8	-53.6*	7.2%	?	nt
O=S(=O)(c1cccs1)N1CCCc2cccc(O)c21	-0.1%	-1.7	-11.3	-20.8%	-2.2%	0.7%
COCCCNC(=O)c1ccc2c3c(onc13)-c1ccccc1C2=O	1.0%	-7.2	-15.9	20µM*	-14.5%	?
CN(C)c1ccc(O)c2c1C[C@@H]1C[C@H]3C(N(C)C)C(=O)C(C(N)=O)=C(O)[C@@]3(O)C(=O)C1=C2O (stereo partly specified)	0.8%	nt	nt	-2.3%	nt	nt
Cc1ccc(O)c(C2=NCCNC(C(F)(F)C(F)F)=C2)c1	-3.7%	1.0	4.4	-9.3%	i	-10.5%
N#Cc1nc(-c2cccs2)oc1NCCCN1CCOCC1	35.5µM*	nt	-0.2	2.1%	-10.8%	0.2%
O=C(CSc1nnnn1-c1cccc2ccccc12)Nc1ccc(N2CCOCC2)c(Cl)c1	-4.2%	nt	9.6	-5.3%	-0.4%	4.1%
Clc1nssc1=Nc1ccc(Br)cc1	8.91µM*	-56.7*	7.1	12.7%	4.8%	0.8%
CCCCCCNC(=O)N[C@@H](C(=O)NCCC[C@H]1CN2C(=NC[C@@H]2Cc2ccccc2)N1CCc1cccc(OC)c1)C(C)C	39.8µM*	-82.9*	-16.3	14.1µM*	-3.1%	-0.6%
COc1ccc(NC(=S)NC(=O)/C=C/c2ccco2)c(OC)c1	-10.8%	-3.2	3.3	nt	1.9%	?
COc1cc(/C=C2\SC(=O)N(c3ccccc3Cl)C2=O)cc([N+](=O)[O-])c1O	-13.4%	-53.4*	-1.2	-3.3%	-10.3%	-26.5%
CCCCn1c(O)c(/C=C/C=C/C=Nc2ccccc2)sc1=S	?	?	-5.6	77.0%	-9.2%	27.7%
COc1ccccc1N1CCN(C(=O)c2ccc(Br)o2)CC1	-3.4%	-3.6	0.9	nt	4.0%	4.6%
COc1ccc(C(C#N)c2ccc(=O)[nH]n2)cc1 (stereo unspecified)	-4.4%	2.7	-62.2*	18.4%	-4.9%	-1.3%
CCOc1cc(-c2cc(-c3ccc(C)o3)nc(N)c2C#N)ccc1O	2.0%	-54.5*	-4.8	-3.7%	2.3%	14.3%
CCCCCNC(=O)C(c1ccc(C(F)(F)F)cc1)n1c(=O)c(-c2ccco2)nc2ccccc21 (stereo unspecified)	nt	-60.2*	-3.9	nt	nt	nt
N#CC1C(=O)NC(=O)C(C#N)C12CCCc1sccc12 (stereo unspecified)	nt	?	-0.4	nt	-8.4%	nt
CC(=O)Nc1ccc(C2=NNC(=Nc3cccc(S(=O)(=O)N(C)C)c3)SC2)cc1	-5.5%	-71.0*	-27.9	29.7%	nt	-2.8%
CC(C)NC(=O)NC(=O)COC(=O)c1cc(S(=O)(=O)N2CCCCC2)ccc1N1CCOCC1	-5.4%	3.0	-5.8	nt	i	-1.8%
O=c1[nH]c(=S)[nH]cc1S(=O)(=O)c1cccc(Cl)c1	-24.9%	-57.3*	0.4	nt	-11.3%	-2.6%
O=C(O)c1cccc(-c2ccc(/C=N/n3cnnc3)o2)c1	-4.8%	-10.3	-2.8	nt	-1.2%	-10.1%
C[C@H]1c2cccc(O)c2C(O)=C2C(=O)C3(O)C(O)=C(C(N)=O)C(=O)[C@@H](N(C)C)[C@@H]3[C@@H](O)[C@@H]21 (stereo partly specified)	-13.6%	-2.0	-6.6	nt	1.9%	-2.0%
SMILES	KAT2A inh	PI5P4K alpha inh	PI4K2A inh	GoLoco inh red	Tb PGK inh	Pin1 inhibitor
O=C(NNc1nc(-c2ccccc2)cs1)c1cccs1	1.6%	-6.7	6.8	7.2%	-1.2%	2.6%
O=C(N/N=C/c1cccc([N+](=O)[O-])c1O)c1cccs1	-4.9%	-51.2*	-0.9	5.1%	-5.7%	-9.2%
O=C(Nc1ccc(C(=O)N2CCCC2)cc1)c1ccccc1F	1.1%	nt	-70.3*	-6.4%	?	-3.1%
CCCCc1c(CCC)c(=N)c2ccccc2n1C	?	-1.0	1.6	11.2µM*	-1.5%	-1.6%
O=c1[nH]c(=S)c2[nH]c(=S)n(-c3ccccc3)c2[nH]1	nt	-83.8*	10.2	nt	5.9%	-3.9%
COc1cc(N(C)C)ccc1C=c1c2ccccc2n2c1cc(-c1ccccc1)[n+]2C	nt	?	?	nt	?	60.9%
C[C@@H]1[C@@H](Sc2ccccc2)CC(=O)O[C@@H]1c1ccc(-c2ccccc2)cc1	nt	10.0	-62.7*	nt	-5.7%	-3.0%
COc1ccccc1NC(=O)C1CCN(C(=O)C2CC(=O)N(c3ccc(C)cc3)C2)CC1 (stereo unspecified)	-6.7%	2.5	-1.0	nt	-9.1%	-4.8%
CCC(CC)C1=NN2C(=N)/C(=C/c3ccc(OC(=O)c4ccco4)cc3)C(=O)N=C2S1	-2.3%	-18.1	0.5	nt	i	6.6%
N#Cc1cccc(NC(=O)Cn2c3[n+](c4ccc(C(F)(F)F)cc42)CCCCC3)c1	-5.2%	-0.7	1.1	14.1µM*	0.9%	-0.5%
Cc1cccc(-c2c3c(=O)n(C)c(=O)n(C)c3cn2-c2ccc(O)cc2)c1	nt	nt	-0.8	nt	i	0.2%
Cc1ccc(NS(=O)(=O)c2cc([N+](=O)[O-])ccc2NNC(=S)Nc2cccc(Cl)c2)c(C)c1	-27.5%	-66.6*	-1.9	287.5%	-19.0%	1.1%
O=C(O)C1(C(=O)O)CCCC1	nt	1.2	2.5	nt	-1.7%	-3.7%
C=C1c2cccc(O)c2C(O)=C2C(=O)[C@]3(O)C(O)=C(C(N)=O)C(=O)C(N(C)C)C3C(O)C12 (stereo partly specified)	10µM*	nt	nt	-14.8%	nt	nt
CN(C)c1ccc(C=c2c3cc([N+](=O)[O-])ccc3n3c2cc(-c2ccccc2)[n+]3C)cc1	nt	-77.8*	-50.6*	nt	-19.0%	?
CC(C)Cc1nn2c(=O)cc(COC(=O)c3ccccc3NC(=O)c3cccs3)nc2s1	0.0%	nt	3.4	nt	0.9%	-5.7%
C[N+]1(CCOc2ccc([N+](=O)[O-])cc2)CCOCC1	28.5%	-3.8	5.6	17.8µM*	-1.3%	0.3%
Cc1ccc(NC(=S)NC(=O)/C=C/c2ccco2)c(O)c1	5.2%	-53.8*	-0.9	21.3%	i	-4.0%
O=C(O)CCNc1cc(N2CCN(C(=O)c3ccco3)CC2)c2noc3c2c1C(=O)c1ccccc1-3	-14.8%	-58.4*	-61.0*	nt	?	?
Cc1ccc(-c2ccc(C(=O)Nc3ccccc3)o2)c2ccccc12	-10.8%	7.7	-55.3*	8.7%	-7.2%	41.9%
CCOC(=O)c1[nH]c2ccc(OC)cc2c1NC(=O)c1cccc(OC)c1	-9.9%	3.2	-3.2	5.7%	-7.1%	?
Cc1cccc(Nc2nc(C)cc(C)c2C#N)c1	-5.0%	3.9	0.4	nt	-4.4%	-0.3%
Cn1c(SCC(=O)c2ccc(F)cc2)ncc(C(=O)Nc2ccccc2)c1=O	0.9%	0.4	0.1	nt	5.9%	9.5%

Source: PubChem
